# The list is not random: actives were taken first. Their share in the collection is about 5.5%.
# Giardia killer: Giardia lamblia killing; activity change, % at 7.66 µM, hits read low; AID 540267; Giardia lamblia trophozoite viability; actives 0.15% (n = 340,000); in the data active = activity change below about -80%; inconclusive = between about -30% and that limit;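 note: parasites exposed to compound for two days anaerobically before the ATP read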
#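 Luminescent ATP signal served as the viability read-out, measured 15-30 min after adding ATP detection reagent to trophozoites that had been incubated with compounds for 48 hrs at 37 deg C anaerobically at 100 cells/well.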
# FBPA coupling cs: inhibits coupling enzyme system, counter-screen for aldolase hits; coupling enzyme system counterscreen, AmpLite Red fluorescence; activity change, negative = inhibition, % at 58.2 µM, hits read low; actives 0.67% (n = 290,000); AID 2472; in the data active = activity change below about -30%
#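 Coupling enzymes only (glyceraldehyde-3-phosphate) + compound, at 57.5 uM final, 10 min RT; add substrate/coupling/AmpLite Red mix, 20 min RT; fluorescence ex 525/em 598 nm. Actives flag coupling-system interference.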
# ELG1 repair inh: ELG1-dependent DNA repair inhibition; Potency, µM (titrated, usually from 46.1 µM), inactives show at the highest dose activity change, negative = inhibition, actives largely listed as inhibitors; HEK293T ELG1-luciferase reporter, luminescence, 16 h; DNA damage induced by 5-fluorouridine; AID 504467; actives 2.3% (n = 330,000); note: potency is the fitted concentration of half-maximal effect; nearly all actives have a fitted effect of over 55% in size
#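 Reporter activity after DNA damage by 5-fluorouridine is monitored. Compound-treated cells incubate 16 hr at 37 °C, then ONE-Glo is added for 30 min before luminescence reading.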
# Sfp inh: blocks B. subtilis Sfp PPTase activity. Q9F4F7. Biochemical Sfp PPTase activity, qHTS. Potency, µM, without a hit: largest response in the series, negative = inhibition, most hits filed as inhibitors. actives 3.5% (n = 310,000). AID 1490;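 note: the enzyme is Sfp with the accession as filed and its product quenches rhodamine fluorescence; potency is the fitted concentration of half-maximal effect; 0% = enzyme reaction without inhibitor and -100% = no enzyme wells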
#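 After 15 min at room temperature with compound, 15 nM Sfp received 5 uM rhodamine-CoA plus 12.5 uM BHQ-2-ybbR (50 mM Hepes pH 7.6, 10 mM MgCl2). Rate came from the fluorescence difference over 30 min, ex 525/em 598 nm.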
# The depositor's hits bear a star; ? = inconclusive; nt = not tested or not shown; ! = not confirmed by another sample. Unless noted, calls come from the whole dose curve; as a rule, active = well fitted curve in the direction sought with a large enough effect; inconclusive = small, poorly fitted or top-dose-only effect, or another doubt; inactive = no such curve, though single readings can be large; an effect the other way counts as inactive or inconclusive. Unless noted, % is set by controls: 0 for no effect and ±100 for the full control effect.
SMILES,Giardia killer,FBPA coupling cs,ELG1 repair inh,Sfp inh
CC(C)c1cccc(OCCCCN(C)C)c1,4,0,-8%,79µM*
COc1ccc2cc(C(c3nnnn3Cc3ccc(F)cc3)N3CCCCCC3)c(=O)[nH]c2c1 (stereo not given),4,1,?,18µM*
Oc1cc2c(c(Cl)c1O)CCNCC2c1ccccc1 (stereo not given),18,nt,nt,50µM*
C=CCOC(=O)C1=C(C)NC(SCC(N)=O)=C(C#N)C1c1cccs1 (stereo not given),10,1,-13%,-9%
COc1ccc(-c2nc3c(c4c2C[C@H](c2ccccc2)OC4)CN(S(=O)(=O)c2ccc(Cl)c4nonc24)CC3)c(C)c1,nt,-1,nt,?
CCCCOC(=O)c1ccc(NC(=O)c2c(OC)cccc2OC)cc1,-10,5,2%,-5%
O=C(c1ccc(CSc2nc3ccncc3[nH]2)cc1)N1CCN(c2cccc(Cl)c2)CC1,0,1,26µM*,-4%
O=C(CCc1nnc2n(Cc3ccccc3)c(=O)c3ccccc3n12)NCCN1CCOCC1,-6,3,-1%,13%
COc1ccc2cc(C3=CCCC3(C)C(=O)O)ccc2c1 (stereo not given),4,nt,nt,nt
C=C(C)C(=O)Oc1ccc(N=Nc2ccc(C)cc2)ccc1=O,-6,nt,nt,nt
COc1ccc(-c2c[n+](CC(=O)c3ccccc3)c3n2CCCCC3)cc1,-8,3,15µM*,-1%
CC(C)CNc1nc(N)c([N+](=O)[O-])c(N2CCCCCC2)n1,2,3,7.3µM*,2%
O=C(COC(=O)c1cc(-c2cccs2)nc2ccccc12)NCc1ccco1,-3,-1,-6%,22µM*
COC(=O)CCCC1=CC2=C(c3ccccc3)C(=O)C(C)(OC(=O)C3CCCC3)C(=O)C2=CN1C1CCCCC1 (stereo not given),20,-31*!,1%,-8%
Cc1cccc(N(CC(=O)NCCSCc2ccco2)S(=O)(=O)c2ccccc2)c1,-10,2,-13%,56µM*
CCOC(=O)C(C(C)=O)c1c(Br)c(O)c(O)c2c(C(=O)c3ccc(C)cc3)coc12 (stereo not given),-13,-4,4.6µM*,13µM*
Cc1cc2c3c([nH]c2cc1S(=O)(=O)N1CCC2(CC1)OCCO2)CC(C)(C)CC3=O,9,-1,21µM*,8%
COc1ccc(C2CC3(O)CC(C#N)(C(=O)N3)C2(C#N)C#N)cc1 (stereo not given),-4,1,0%,15%
O=C1NC[C@H](c2ccccc2)N1,nt,3,nt,-13%
Cc1cc(C2=NNC(=NC3CC3)SC2)c(C)n1Cc1ccco1,-25,5,?,?
O=c1cnc2cnc(Oc3cccc(Cl)c3)nc2n1Cc1ccc(F)cc1,nt,4,nt,-5%
CN(C)S(=O)(=O)c1cccc(NC(=O)C2CCN(S(=O)(=O)c3cccs3)CC2)c1,0,nt,21µM*,nt
O=C(NCCOc1ccc(Cl)cc1)c1cccc(S(=O)(=O)N2CCCC2)c1,0,nt,8.9µM*,nt
Cn1c(=O)n(C/C=C/c2ccccc2)c(=O)c2c1nc1n2CCCN1c1ccc(F)cc1,-15,1,23µM*,-13%
CCOC(=O)c1c(NC(=O)C2CCCCC2)sc2c1CCN(C(C)C)C2,-7,2,0%,-9%
SMILES,Giardia killer,FBPA coupling cs,ELG1 repair inh,Sfp inh
CCN(CC)C(=O)c1ccc2c(c1[N+](=O)[O-])C(=O)c1ccccc1C2=O,nt,-42*,?,13%
COc1cc(OC)cc(-c2c(C#Cc3ccsc3)c3cc(-c4ccc5c(c4)OCCO5)ccc3n2C)c1,-25,nt,3%,nt
CC(C)=NO[C@@H](C)c1cn([C@@H]2COC[C@@H]2O)nn1,nt,1,nt,3%
COc1ccc(-c2nc(CN3CCN(c4ncnc5ccccc45)CC3)c(C)o2)c(OC)c1,3,-1,7.3µM*,10%
COc1cc(/C=C/c2ccc(O)cc2)cc(OC)c1,-13,-1,nt,56µM*
Clc1ccccc1CN1CCN(CCCc2ccccc2)CC1,5,-1,8%,79µM*
COc1ccccc1C(=O)CSc1nccn1C,11,1,?,56µM*
CCN(CC)CCN(Cc1cc2cc(C)cc(C)c2[nH]c1=O)C(=S)NCc1ccco1,-7,3,-34%,10%
COc1ccc(C(=C2C(=O)Nc3ccccc32)c2ccc(OC)cc2)cc1,nt,-10,nt,-9%
O=C(c1ccc(Cl)c(S(=O)(=O)NCc2ccccc2)c1)N1CCN(c2ccccn2)CC1,2,0,23µM*,-2%
